Source: PubChem BioAssay (NCI)
About 83,000 compounds went through this panel and 20% of them were active in at least one assay; those are over-represented in the sample as a whole.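 Activity criterion: percent growth below 10, measured after cells in 96-well plates were exposed to a single compound concentration for 48 hours.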 Values without a mark were called inactive. The source made the active and inactive calls.

Experiments:
Assay in all cases: NCI-60 one-dose screen, 48 h (100 = growth as untreated, 0 = no growth, -100 = all killed)
Details in all cases: 10 µM unless noted
SR leukemia = test system: SR leukemia
RPMI-8226 leukemia = test system: RPMI-8226 leukemia
OVCAR-8 ovarian = test system: OVCAR-8 ovarian
OVCAR-5 ovarian = test system: OVCAR-5 ovarian
OVCAR-4 ovarian = test system: OVCAR-4 ovarian
SK-OV-3 ovarian = test system: SK-OV-3 ovarian
IGROV1 ovarian = test system: IGROV1 ovarian
NCI/ADR-RES ovarian = test system: NCI/ADR-RES ovarian
OVCAR-3 ovarian = test system: OVCAR-3 ovarian
HS 578T breast = test system: HS 578T breast

Structure (SMILES)	growth (SR leukemia)	growth (RPMI-8226 leukemia)	growth (OVCAR-8 ovarian)	growth (OVCAR-5 ovarian)	growth (OVCAR-4 ovarian)	growth (SK-OV-3 ovarian)	growth (IGROV1 ovarian) [%]	growth (NCI/ADR-RES ovarian)	growth (OVCAR-3 ovarian)	growth (HS 578T breast)
CCN(CC)C(=O)C1=C(C)NC(=O)NC1c1ccc2c(c1)OCO2 (centres undefined)	105%	102%	106%	105%	111%	111%	99.6	104%		
COc1ccccc1S(=O)(=O)Nc1ccc2c3c(cc(CCC(=O)NCCCCNc4cccc5c4C(=O)N(C4CCC(=O)NC4=O)C5=O)cc13)C(=O)N2C (centres undefined)	13.9%	53.6%	4.39% (active)	42%	-19.8% (active)	34.6%		88.2%	30%	-17.8% (active)
CSc1nc(-c2ccco2)c(C#N)c(=O)n1C	74.9%	91.8%	108%	109%	103%	97%		51.2%	104%	97%
CC1=C2CC/C(C)=C/CC[C@]3(C)O[C@H]3CC/C(C)=C/[C@H]2OC1	87.6%	93.6%	95.8%	81.3%	95.2%	95.7%		87.7%	110%	108%
C[C@H](c1nc2ccc(C#N)cc2[nH]1)[C@H]1CC[C@H]2[C@@H]3CCC4=CC(=O)CC[C@]4(C)[C@H]3CC[C@]12C	34.6%	20.3%	79.6%	85.3%	46%	80%		67.5%	72.1%	63.4%
C1CCC(N2CN3c4nonc4N4CN(C5CCCCC5)CN5c6nonc6N(C2)C3C45)CC1 (centres undefined)	83.8%	81.3%	95.5%	102%	88.9%	109%		93.3%	101%	86.6%
Cc1c2ncccc2nc2[nH]c3ccc(OCCN(C)C)cc3c12	12.8%	-31.6% (active)	11.5%	47.5%	27.5%	38.1%		24.8%	51.4%	47.9%
CN(C)c1ccc(/C=N\NC(=O)c2ccc3nc(-c4ccc(Cl)cc4)[nH]c3c2)cc1	20.7%	67.4%	51.3%	89.2%	36.4%	98.3%		77%	70.7%	70%
Cc1ccc(C2CC(c3cccc(Nc4ccncc4)c3)=Nc3c(N)nc(N)nc3N2)cc1 (centres undefined)	-4.18% (active)	44.9%	38%	95.5%	81.2%	97.9%		101%	82.1%	80%
Nc1cc(C(=O)O)cc(-n2c(O)c(C=C3N=c4ccccc4=N3)sc2=S)c1	121%	100%	103%	99%	101%	99.9%		103%	106%	103%
CC1(C)CC[C@]23CC[C@]4(C)[C@H](CC[C@@H]5[C@@]6(C)CCNCC(C)(C)[C@@H]6CC[C@]54C)[C@H]2[C@H]1OC3	4.33% (active)	29.7%	97.4%	106%	99.8%	96.5%		104%	98.5%	104%
Cc1ccc2c(c1)=C/C(=C\c1cc(-c3ccccc3)[nH]c1O)C(=O)N=2	14.1%	33.8%	50.6%	78.9%	59.7%	65.7%		43.7%	16.1%	41.9%
O=C(Nc1ccc(Nc2ccncc2)cc1)c1ccc(Nc2ccnc3ccc([N+](=O)[O-])cc23)cc1	-14.2% (active)	63.4%	104%	105%	84.4%	89.1%		106%	93.1%	110%
C(=C(\C1=NCCN1)n1ccc2ccccc21)/c1ccccc1	95.9%	100%	97%	92.6%	103%	105%		97.6%	104%	88.6%
O=C1Nc2ccc(Cl)cc2/C1=C/c1ccc[nH]1	50.4%	101%	102%	83.7%	44.3%	117%		112%	90.5%	
C#Cc1cccc(Nc2ncnc3cc(NC(=O)CCl)ccc23)c1	-37.5% (active)	-43.7% (active)	-11.7% (active)	-91% (active)	-60.1% (active)	-0.177% (active)		-28.6% (active)	-88.7% (active)	-2.33% (active)
CN1C(=O)N2CN3CCCN(C3)CN3C(=S)NC1C23 (centres undefined)	97.4%	93.6%	101%	109%	102%	93.3%		109%	107%	101%
CCOc1ccc(/C=C/C(=O)c2cccc(OCCCOc3cccc(C(=O)/C=C/c4ccc(OCC)cc4)c3)c2)cc1	90.1%	93.6%	85.9%	107%	69.1%	103%		86.5%		90.2%
